# Most compounds without a hit are left out; they make up all but 3.5% or so of the library.
# TEAD-YAP block = TEAD-YAP interaction inhibition; HEK-TIYL cells, TEAD-Gal4/YAP UAS-luciferase luminescence; inhibition, % at 9.12 µM; hit rate 1.4% among 640,000; in the data active = inhibition above about 32%
# FBW7 act = activators of human E3 ligase FBW7 | AlphaScreen FBW7–phospho-cyclin E peptide binding, activator screen | Q969H0 | hit rate 0.13% among 650,000 | normalized activity (activation), % at 26.1 µM; in the data active = normalized activity above about 1.9%;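 note: purified mutant Fbw7 with reduced substrate affinity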
# GPR151 ag = activates the human receptor GPR151 | PathHunter beta-arrestin GPR151 cells, luminescence | hit rate 1% among 650,000 | activation, % at 11.2 µM; in the data active = activation above about 4.9%
# Target sequence (Q8TDV0 whole entry, looked up): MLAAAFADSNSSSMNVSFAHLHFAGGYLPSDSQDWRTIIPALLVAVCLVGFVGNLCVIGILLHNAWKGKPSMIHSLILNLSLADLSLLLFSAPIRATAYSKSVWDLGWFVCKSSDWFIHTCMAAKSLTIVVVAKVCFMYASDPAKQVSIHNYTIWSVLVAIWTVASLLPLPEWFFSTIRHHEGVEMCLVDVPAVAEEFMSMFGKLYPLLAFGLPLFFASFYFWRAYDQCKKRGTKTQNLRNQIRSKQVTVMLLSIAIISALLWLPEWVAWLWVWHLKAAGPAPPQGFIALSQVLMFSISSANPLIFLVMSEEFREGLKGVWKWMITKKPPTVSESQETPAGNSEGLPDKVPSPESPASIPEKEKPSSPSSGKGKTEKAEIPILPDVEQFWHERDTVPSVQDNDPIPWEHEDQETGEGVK
# MITF inh = blocks human microphthalmia-associated transcription factor; O75030; AlphaScreen MITF homodimerization, bead proximity signal; inhibition, % at 2.6 µM; hit rate 0.91% among 650,000; in the data active = inhibition above about 50%
# A number is an active result; - = inactive; ! = not confirmed by another sample.
SMILES,TEAD-YAP block,FBW7 act,GPR151 ag,MITF inh
COCCn1c(C)cc(C2=NNC(=Nc3cccc(C)c3)SC2)c1C,-,-,-,-
CSc1ccc(CN2CCCC(C(=O)Nc3cccc(-n4cnnn4)c3)C2)cc1 (stereo not given),36.8,-,-,-
O/N=C/c1ccc[n+](C/C=C/c2ccccc2)c1,-,-,-,-
CCOc1ccc(N2C(=O)CSC2c2ccc([N+](=O)[O-])cc2)cc1 (stereo not given),-,-,-,-
Cc1cc(=O)oc2cc(NC(=O)[C@H](C(C)C)N3C(=O)c4ccccc4C3=O)ccc12,-,-,-,-
O=C(N/N=C/c1cc([N+](=O)[O-])ccc1O)c1ccccc1[N+](=O)[O-],-,-,-,68.9
COc1cc(C(=O)Nc2ncc(Cc3cccc(Cl)c3)s2)cc(OC)c1OC,54,-,-,-
CCOC(=O)c1cccc(NC2C=CS(=O)(=O)C2)c1 (stereo not given),63,-,-,-
CC1(C)CC2CC(C)(CN2c2ncnc(N)c2[N+](=O)[O-])C1 (stereo not given),-,-,-,-
O=c1cc(-c2ccccc2O)oc2cc(O)ccc12,-,-,-,-
CCOc1ccc(C(=O)/C=C/c2cc(OC)c(OC)c(OC)c2)cc1,40,-,-,-
O=C(NCc1ccccc1)c1ccc(CS(=O)c2ccc(Br)cc2)o1 (stereo not given),-,-,-,-
C=CCNC(=O)c1ccc(C)nc1NCc1cccnc1,-,1.9,-,-
C[C@@H](N)c1ccc(C(=O)Nc2ccncc2)cc1,50.0,-,-,-
COc1ccc(N/C=C/C(=O)c2ccccc2)cc1,84.0,-,-,-
CC(=O)Nc1ccc(Nc2nc(Nc3nc4ccccc4n3C)nc3c2ncn3-c2ccccc2)cc1,32,-,-,-
CC(C)C(=O)Nc1cccc(NC(=O)/C=C/c2cccc([N+](=O)[O-])c2)c1,-,-,-,-
Brc1ccc(CSc2nn3cnnc3s2)cc1,52.7,-,-,-
CC(NCCN(C)C)C(=O)NCc1ccco1 (stereo not given),-,-,-,-
COc1cc(OCc2cccc(C(=O)O)c2)ccc1C=C1C(=O)NC(=S)NC1=O,86,-,-,-
COc1cc(C(=O)Nc2ncc(Cc3ccccc3)s2)cc(OC)c1OC,53,-,-,-
CCC(=O)NC(c1ccccc1Cl)c1ccc2cccnc2c1O (stereo not given),89,-,-,-
c1ccc(OCCNc2ncnc3nc(Nc4ccc(N5CCOCC5)cc4)[nH]c23)cc1,-,-,-,-
COc1ccc(C)cc1NC(=O)CSc1nc2c(c(=O)n(C)c(=O)n2C)n1C,-,-,-,-
N#Cc1ccccc1S(=O)(=O)Nc1cc(C(F)(F)F)ccc1Cl,-,-,-,-
SMILES,TEAD-YAP block,FBW7 act,GPR151 ag,MITF inh
O=C(NC1CCN(Cc2ccccc2)CC1)c1ccc2nc(N3CCN(Cc4ccc5c(c4)OCO5)CC3)sc2c1,44.3,-,-,-
COc1ccccc1-c1cnc(NCc2cccc(Cl)c2)c2nccn12,-,-,-,-
CCCCCCCC1CCc2nc(-c3ccc(F)cc3)ccc2C1 (stereo not given),-,-,-,-
O=c1c(O)c(-c2cc(O)c(O)c(O)c2)oc2cc(O)cc(O)c12,-,-,-,82
Cc1nc2c(-c3ccsc3)cnn2c(C)c1Cc1ccc(Cl)nc1,-,-,-,-
O=S(=O)(NCC1CCCO1)c1ccc(Cc2ccc(S(=O)(=O)NCC3CCCO3)cc2)cc1 (stereo not given),43,-,-,-
Cc1nc(SCC(=O)N2CCCC(C)C2)c2c(C)c(C)sc2n1 (stereo not given),-,-,-,-
COCCNC(=O)/C(C#N)=C/c1c(Oc2ccccc2OC)nc2c(C)cccn2c1=O,34,-,-,-
CCOC(=O)c1nnn(-c2nonc2N)c1CN(CC)c1ccccc1,-,-,-,-
CC(C)C(NS(=O)(=O)c1ccccc1[N+](=O)[O-])C(=O)Nc1ccc([N+](=O)[O-])cc1 (stereo not given),-,-,-,-
CC(=O)Oc1ccc(NC(=O)CC2Sc3ccccc3NC2=O)cc1 (stereo not given),-,-,-,-
COc1ccc(Nc2nccc(NCc3cccc(C(F)(F)F)c3)n2)cn1,-,-,-,-
O=C(N/N=C/c1ccccc1O)c1ccccc1[N+](=O)[O-],-,-,-,-
COc1ccc(-n2nc3ccc(O)cc3n2)cc1,65,-,-,-
COc1cc2c(C(=O)N(C)c3ccccc3C)cn(CC(C)C)c(=O)c2cc1OC,-,2.2,-,-
Cc1cc(N/N=C/c2ccc(O)cc2O)nc(-c2ccccc2O)n1,43,-,-,-
CCOc1ccc(C2/C(=C(\O)c3ccc(C)cc3)C(=O)C(=O)N2c2cccnc2)cc1 (stereo not given),-,-,-,-
O=C(Cc1cn2ccsc2n1)N/N=C/c1ccc(O)c(O)c1O,-,-,-,78
Cn1cc(-c2ccc3cnc(Nc4ccc(N5CCOCC5)nc4)nc3c2Cl)cn1,51,-,-,-
Cc1cc(NC(=O)c2ccc3c(c2)OCCO3)on1,38.2,-,-,-
COc1ccc(C(=O)c2oc3ccc(NC(C)=O)cc3c2C)cc1,-,-,-,-
O=C(Nc1cccc(Cl)c1)c1ccc(Cl)c([N+](=O)[O-])c1,45,-,-,-
Cc1cccc2ccc(/C=C/c3ccc(N(C)C)cc3)[n+](C)c12,93,-,-,-
CC(C)(C)NC(=O)N1CCN(CC(=O)c2ccco2)CC1,-,-,-,-
COc1ccc(-c2cn3ccccc3n2)cc1,66.3,-,-,-
SMILES,TEAD-YAP block,FBW7 act,GPR151 ag,MITF inh
NC(=O)c1ccc(-c2nc(NCc3ccccc3)c3ncn(Cc4ccc(C(F)(F)F)cc4)c3n2)cc1,-,-,-,-
Fc1ccc(C2=NC3(CCCCC3)NC2=S)cc1,-,-,-,-
Clc1cnc(Nc2ccc(-n3cnc(N4CCOCC4)n3)cc2)nc1-c1cn[nH]c1,55,-,-,-
O=C(NN=C1CCCC1)c1n[nH]c2c1CCCC2,42,-,-,-
O=C(NC(=S)NCCN1CCOCC1)c1cccs1,-,-,-,-
C=CCN=C1NN=C(c2ccc3c(c2)OCCO3)CS1,50.6,-,-,-
Cc1ccccc1CN1C(=O)CSc2ccc(C(=O)N3CCOCC3)cc21,-,-,-,-
O=C(Cn1c2c(c3ccccc31)CCC2)NC1=NCCS1,77,-,-,-
O=c1c2ccccc2nc2c3ccccc3c(NCCN3CCOCC3)nn12,74,-,-,-
CNC(=O)c1cc2cc(Br)ccc2oc1=O,-,-,-,-
CC(C)(C)c1ccc(C(N)CC(=O)O)cc1 (stereo not given),-,-,-,-
Cc1ccc(NS(=O)(=O)c2cc(Br)cc3c2N(C(=O)C2CC2)CC3)cc1,39.8,-,-,-
CC(C)Nc1cc(N(C)CCO)c2noc3c2c1C(=O)c1ccccc1-3,-,-,-,-
c1ccc(-c2cnn3c(NCc4cccs4)ccnc23)cc1,-,-,-,-
